Assay [1] deals with Lysosomal acid glucosylceramidase (Homo sapiens) (UniProt P04062). Nature of the assay: Glucocerebrosidase-p2 (AID 348; in the data active = potency below about 10 µM; also: potency is read from the fitted curve at half-maximal effect). The conditions noted are these: purified GBA, blue fluorogenic substrate, 40 min. A digest of the protocol: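 Normal human glucocerebrosidase (0.2 nM) with blue fluorogenic substrate (80 uM final) in citrate/phosphate pH 5.9 with 10mM sodium taurocholate, 0.01% tween-20; 40 min RT, NaOH/glycine stop; fluorescence Ex 365/Em 440; AC50 from a titration from 0.6 nM upwards.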

In assay [2] the target is Glucocorticoid receptor (Homo sapiens) (UniProt P04150). Nature of the assay: GR-GFP Redistribution (AID 450;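 active = compounds whose dose series gives a full or clear partial fitted curve of increased nuclear translocation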; also: potency is read from the fitted curve at half-maximal effect). As to conditions: U2OS GR-GFP nuclear translocation, laser cytometry, 2 h.
Chain of Glucocorticoid receptor (Homo sapiens) (P04150 whole entry, looked up): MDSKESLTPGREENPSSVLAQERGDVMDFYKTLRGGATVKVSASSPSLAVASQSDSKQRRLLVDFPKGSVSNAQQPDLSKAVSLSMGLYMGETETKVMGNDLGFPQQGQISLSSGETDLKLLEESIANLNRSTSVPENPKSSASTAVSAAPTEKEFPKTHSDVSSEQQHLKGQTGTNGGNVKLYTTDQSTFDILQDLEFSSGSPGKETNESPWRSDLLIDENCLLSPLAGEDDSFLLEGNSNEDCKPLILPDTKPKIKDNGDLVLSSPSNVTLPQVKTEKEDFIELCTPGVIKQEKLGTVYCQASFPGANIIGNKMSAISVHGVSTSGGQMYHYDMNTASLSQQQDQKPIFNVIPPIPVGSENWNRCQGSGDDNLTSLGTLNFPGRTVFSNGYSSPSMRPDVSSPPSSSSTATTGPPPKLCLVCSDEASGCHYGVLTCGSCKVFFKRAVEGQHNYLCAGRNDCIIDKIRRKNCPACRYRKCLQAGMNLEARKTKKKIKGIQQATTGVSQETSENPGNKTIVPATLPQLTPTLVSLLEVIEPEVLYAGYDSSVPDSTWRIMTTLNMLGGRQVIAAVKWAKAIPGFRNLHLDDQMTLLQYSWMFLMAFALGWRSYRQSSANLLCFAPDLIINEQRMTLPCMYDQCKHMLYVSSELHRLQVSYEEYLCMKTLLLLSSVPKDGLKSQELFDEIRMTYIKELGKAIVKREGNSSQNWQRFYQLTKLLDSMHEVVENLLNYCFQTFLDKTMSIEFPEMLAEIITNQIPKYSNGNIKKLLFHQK
Assay [3] has the same target. The assay can be described thus: GR-EFC Redistribution (AID 451; calls by dose curve; also: potency is read from the fitted curve at half-maximal effect). The conditions noted are these: CHO-K1 GR-EFC translocation, beta-gal luminescence, 2 h. The essentials:
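CHO-K1 cells expressing nuclear EA and GR-ED fragments of b-gal; compounds titrated up to 46 uM final, 2 h at 37 C. GR nuclear translocation read as complemented b-gal luminescence after 1 h RT detection.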

Assay [4] addresses Mitogen-activated protein kinase 10 (Mus musculus) (UniProt Q61831). The assay can be described thus: JNK3 AlphaScreen Assay (AID 530; active = well fitted curve in either direction with a large enough effect, not every such curve was filed as active;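 also: kinase came from lysate of stimulated human HepG2 cells; signal reports phosphorylation of biotinylated GST-cJun 1-79 at Ser73 with 10 µM ATP; % is scaled to controls: 0 for no effect and ±100 for the full control effect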). A digest of the protocol: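 Activity was read by AlphaScreen after JNK3-containing HepG2 lysate (cytokine pre-activated) phosphorylated biotinylated GST-cJun with 10 uM ATP at room temperature. Phospho-Ser73 cJun antibody with Protein-A acceptor beads provided detection.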
(In Alpha technology, singlet oxygen from a donor bead excites a nearby acceptor bead.)

Assay [5] deals with 3',5'-cyclic-AMP phosphodiesterase 4B (Homo sapiens) (UniProt Q07343). Nature of the assay: qHTS Assay for Inhibitors of PDE-IV (AID 607; active = well fitted activation curve with a large enough effect in the main read-out, with a control signal flat, not every such curve was filed as active; also: % of control where 0% means no effect). The essentials:
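Live HEK293 cells with a modified cyclic nucleotide-gated (CNG) channel report intracellular cAMP via membrane-potential dye fluorescence (ex 535/em 590 nm). Endogenous PDE-IV was targeted. Compounds were tested at up to 22.9 uM final; RO 20-1724 100 uM served as control.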
A general note: qHTS replaces the single test concentration by a dilution series.

Assay [6] has as its target Dual specificity protein kinase CLK4 (Homo sapiens) (UniProt Q9HAZ1). The assay can be described thus: qHTS Assay for Inhibitors of CDC-like Kinase 4 (ADP-FP Assay) (AID 1795).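 Also: recombinant human CLK4 phosphorylating RS repeat peptide at 1 µM ATP; % is scaled to controls: 0 for no effect and ±100 for the full control effect; nearly all actives have a fitted effect of over 60% in size.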 The essentials:
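Kinase activity was followed as ADP output, converted from fluorescence polarization with a calibration curve. Reactions ran one hour at low ATP (1 uM) with RS peptide substrate.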

Assay [7] deals with Ubiquitin carboxyl-terminal hydrolase 1 (Homo sapiens) (UniProt O94782). Nature of the assay: Inhibitors of USP1/UAF1: Pilot qHTS (AID 504865). Also: nearly all actives have a fitted effect of over 35% in size. Also: potency is read from the fitted curve at half-maximal effect. A digest of the protocol:
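Enzyme-free wells gave the negative control, while test wells held 1nM USP1/UAF1 preincubated with compound for 15 min at room temperature. Ub-Rho at 150nM final started the reaction, and fluorescence at 480/540 nm was recorded kinetically.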

Assay [8] can be described thus: Primary qHTS for small molecule stabilizers of the endoplasmic reticulum resident proteome: Secreted ER Calcium Modulated Protein (SERCaMP) assay (AID 1508630). Also: % is scaled to controls: 0 for no effect and ±100 for the full control effect. The essentials:
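The SH-SY5Y reporter protocol was run at 3 concentrations up to 38.3 uM (primary) or 11 concentrations (follow-up): 16 h compound, 100 nM thapsigargin for 4 h, then extracellular luciferase luminescence.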

The target in assay [9] is Rap guanine nucleotide exchange factor 3 (Homo sapiens) (UniProt O95398). Nature of the assay: Confirmatory qHTS for antagonist of cAMP-regulated guanine nucleotide exchange factor 3 (EPAC1) (AID 1645880).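 Also: plate controls were DMSO only for no effect and full effect of the ATA control for full effect; nearly all actives have a fitted effect of over 55% in size.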 The essentials:
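Released BODIPY-GDP fluoresces less than Rap1-bound BODIPY-GDP; the signal is followed at 480/540 nm at 5-min intervals over 30 min, after 5 min at room temperature. Reactions contain 100 nM EPAC1, 250 nM RAP1B-BODIPY-GDP and 50 uM GDP; results are normalized to ATA and DMSO.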

Assay [10] has the same target. The assay can be described thus: Confirmatory qHTS for agonist of cAMP-regulated guanine nucleotide exchange factor 3 (EPAC1) (AID 1645881).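 Also: EPAC1 catalysed release of BODIPY-GDP from Rap1B seen as fluorescence loss; 100% = effect of cAMP agonist control; nearly all actives have a fitted effect of over 75% in size.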
The target in assay [11] is Rap guanine nucleotide exchange factor 4 (Homo sapiens) (UniProt Q8WZA2). The assay can be described thus: Confirmatory qHTS for agonist of cAMP-regulated guanine nucleotide exchange factor 4 (EPAC2) (AID 1645884).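 Also: nucleotide exchange releases bodipy-GDP from Rap1 and this lowers its fluorescence; % is scaled to controls: 0 for no effect and ±100 for the full control effect; nearly all actives have a fitted effect of over 65% in size.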
Chain of Rap guanine nucleotide exchange factor 4 (Homo sapiens) (Q8WZA2 whole entry, looked up): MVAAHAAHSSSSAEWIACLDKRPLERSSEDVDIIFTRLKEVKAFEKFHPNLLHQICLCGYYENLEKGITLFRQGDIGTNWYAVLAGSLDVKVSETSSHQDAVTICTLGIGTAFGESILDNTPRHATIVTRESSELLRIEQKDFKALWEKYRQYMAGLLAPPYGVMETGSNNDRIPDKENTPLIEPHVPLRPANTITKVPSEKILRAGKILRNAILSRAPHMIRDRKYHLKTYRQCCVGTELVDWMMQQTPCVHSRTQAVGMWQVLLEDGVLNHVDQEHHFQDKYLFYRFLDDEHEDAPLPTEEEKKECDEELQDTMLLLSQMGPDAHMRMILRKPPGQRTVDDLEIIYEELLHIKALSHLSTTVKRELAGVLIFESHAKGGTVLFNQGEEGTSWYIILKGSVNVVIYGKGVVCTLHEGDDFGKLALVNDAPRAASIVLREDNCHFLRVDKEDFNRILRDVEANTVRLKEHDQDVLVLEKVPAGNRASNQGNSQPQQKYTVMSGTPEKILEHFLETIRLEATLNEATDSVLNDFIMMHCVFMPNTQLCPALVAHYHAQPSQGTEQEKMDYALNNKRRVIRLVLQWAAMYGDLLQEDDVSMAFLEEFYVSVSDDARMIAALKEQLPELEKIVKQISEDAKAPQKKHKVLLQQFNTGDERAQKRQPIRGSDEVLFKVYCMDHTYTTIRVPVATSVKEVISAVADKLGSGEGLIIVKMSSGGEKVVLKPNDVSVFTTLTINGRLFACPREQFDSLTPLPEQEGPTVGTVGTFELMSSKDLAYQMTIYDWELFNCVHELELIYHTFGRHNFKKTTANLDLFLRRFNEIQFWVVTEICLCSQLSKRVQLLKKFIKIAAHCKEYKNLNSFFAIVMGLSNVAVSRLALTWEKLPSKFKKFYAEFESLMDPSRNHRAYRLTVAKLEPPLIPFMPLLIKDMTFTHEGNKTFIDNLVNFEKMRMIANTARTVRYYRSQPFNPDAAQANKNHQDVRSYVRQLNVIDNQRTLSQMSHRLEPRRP
For assay [12] the target is unchanged. The assay can be described thus: Confirmatory qHTS for antagonist of cAMP-regulated guanine nucleotide exchange factor 4 (EPAC2) (AID 1645885). Also: % is scaled to controls: 0 for no effect and ±100 for the full control effect; nearly all actives have a fitted effect of over 25% in size.
Assay [13] in a line: AP1 Signaling Pathway (AID 357; active = well fitted curve in either direction with a large enough effect, not every such curve was filed as active; also: % is scaled to controls: 0 for no effect and ±100 for the full control effect). As to conditions: ME-180 AP-1-bla reporter, EGF-induced, beta-lactamase ratio, 5 h; at 7.69 µM (top of the series) unless noted. The essentials: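 Cells are seeded overnight, exposed to compound titrations and an EC50 level of EGF for 5 hours at 37 °C, then loaded with CCF4 dye for 2.5 hours. Beta-lactamase activity under the AP-1 element is read as a blue/green ratio.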

Assay [14] is described as follows: NFAT Signaling Pathway (AID 444; active = well fitted curve in either direction with a large enough effect, not every such curve was filed as active;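 also: carbachol stimulus at about its EC50 of 1 µM final; % is scaled to controls: 0 for no effect and ±100 for the full control effect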). The conditions noted are these: Jurkat NFAT-bla M1, carbachol, beta-lactamase ratio, 5 h; at 7.69 µM (top of the series) unless noted. The essentials: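 Jurkat cells with NFAT-driven β-lactamase reporter and co-expressed M1 receptor, stimulated with carbachol (final 1 uM, ~EC50), compound titration, 5 h at 37 °C. CCF4 loaded 1 h at RT; 460/530 nm ratio gave %activity and AC50.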

The nature of assay [15]: Stat Signaling Pathway (AID 446; active = well fitted curve in either direction with a large enough effect, not every such curve was filed as active). As to conditions: ME-180 (cervical carcinoma) SIE beta-lactamase reporter, IL-6 stimulated, 5 h; at 7.69 µM (top of the series) unless noted. The essentials: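 Overnight-plated ME-180 cells bearing a STAT Inducible Element beta-lactamase reporter; 5 h co-exposure to compound and 40 pM IL-6; values normalized to 300 pM IL-6 and 125 nM JAK inhibitor controls.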

In assay [16] the target is Cytochrome P450 3A4 (Homo sapiens) (UniProt P08684). The assay can be described thus: qHTS Assay for Inhibitors and Substrates of Cytochrome P450 3A4 (AID 884). Also: % is scaled to controls: 0 for no effect and ±100 for the full control effect; nearly all actives have a fitted effect of over 50% in size. A digest of the protocol: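 Luminescent readout of luciferin produced by CYP3A4 (20 nM) dealkylation of Luciferin-PPXE, 25 uM (its KM). NADPH-driven reaction ran 60 min at RT after 10 min compound preincubation; data scaled to 57 uM ketoconazole as 100% inhibition.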
Chain of Cytochrome P450 3A4 (Homo sapiens) (P08684 whole entry, looked up): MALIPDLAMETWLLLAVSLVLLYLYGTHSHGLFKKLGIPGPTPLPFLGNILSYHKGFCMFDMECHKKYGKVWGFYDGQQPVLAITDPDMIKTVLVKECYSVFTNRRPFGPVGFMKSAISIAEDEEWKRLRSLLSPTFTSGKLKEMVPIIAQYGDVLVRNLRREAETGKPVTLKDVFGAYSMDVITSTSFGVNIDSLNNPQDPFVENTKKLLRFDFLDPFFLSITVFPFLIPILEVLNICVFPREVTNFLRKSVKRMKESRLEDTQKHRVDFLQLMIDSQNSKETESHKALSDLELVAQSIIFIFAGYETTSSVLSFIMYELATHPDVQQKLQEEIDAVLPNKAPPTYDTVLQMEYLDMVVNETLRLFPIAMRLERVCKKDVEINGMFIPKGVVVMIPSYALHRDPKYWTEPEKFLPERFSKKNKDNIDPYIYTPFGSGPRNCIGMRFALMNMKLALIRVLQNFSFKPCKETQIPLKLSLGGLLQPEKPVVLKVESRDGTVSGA

Assay [17] in a line: qHTS Assay for Lipid Storage Modulators (AID 1519; calls by dose curve). As to conditions: Drosophila S3 cells, BODIPY lipid droplet/cell ratio, laser cytometry, cells loaded with oleic acid; for activity change, negative = inhibition: at 57.5 µM (top of the series). The essentials:
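Cells seeded at 5,000 per well were treated with compounds over a concentration series and loaded with oleic acid (400 uM, as added). Lipid droplet fluorescence (488 nm excitation, 500-530 nm channel) was read by laser-scanning cytometry and normalized to 20 uM Triacsin C.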

The target in assay [18] is Cytochrome P450 1A2 (Homo sapiens) (UniProt P05177). Nature of the assay: p450-cyp1a2 (AID 410; calls by dose curve;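 also: -100% = full effect of reference inhibitor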). The essentials: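 O-Demethylation of luciferin 6' methyl ether by human CYP1A2 is monitored as luciferase luminescence. Substrate sits at Km (100uM); enzyme is 20nM. Values are scaled to 57 uM furafylline as maximal inhibition.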
Assay [19] addresses Cytochrome P450 3A4 (Homo sapiens) (UniProt P08684). The assay can be described thus: qHTS Assay for Activators of Cytochrome P450 3A4 (AID 885). Also: nearly all actives have a fitted effect of over 65% in size. Also: potency is read from the fitted curve at half-maximal effect. A digest of the protocol: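 Using 20nM recombinant human CYP3A4 in potassium phosphate (200mM), substrate Luciferin-PPXE at 25uM, luminescent luciferin detection followed a 60-min RT NADPH reaction; data scaled to 57 uM ketoconazole.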

Assay [20] can be described thus: Confirmation and Secondary Assay for Modulators of Hemoglobin Beta Chain Splicing at IVS2 705 locus (AID 930).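 Also: HeLa cells stably expressing the EGFP-705 splicing reporter; GFP fluorescence per well restored by corrected splicing of the IVS2-705 intron in EGFP; % of control where 0% means no effect.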 The essentials:
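Fluorescence gain (488 nm laser, 500-520 nm PMT) reflects restored correct splicing of a mutant IVS2-705 intron inside EGFP in stably transfected HeLa cells after 2-day compound treatment.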

Setting [21] is: measured here: cell count channel max response.
Where [22] appears, read: measured here: lipid channel max response.

Records with an inconclusive call do not appear. The source made the active and inactive calls. Unless noted, calls follow the shape of the dose curve; as a rule, active = well fitted curve in the direction sought with a large enough effect; inconclusive = small, poorly fitted or top-dose-only effect, or another doubt; inactive = no such curve, though single readings can be large; an effect the other way counts as inactive or inconclusive.

Chain of Rap guanine nucleotide exchange factor 3 (Homo sapiens) (O95398 whole entry, looked up): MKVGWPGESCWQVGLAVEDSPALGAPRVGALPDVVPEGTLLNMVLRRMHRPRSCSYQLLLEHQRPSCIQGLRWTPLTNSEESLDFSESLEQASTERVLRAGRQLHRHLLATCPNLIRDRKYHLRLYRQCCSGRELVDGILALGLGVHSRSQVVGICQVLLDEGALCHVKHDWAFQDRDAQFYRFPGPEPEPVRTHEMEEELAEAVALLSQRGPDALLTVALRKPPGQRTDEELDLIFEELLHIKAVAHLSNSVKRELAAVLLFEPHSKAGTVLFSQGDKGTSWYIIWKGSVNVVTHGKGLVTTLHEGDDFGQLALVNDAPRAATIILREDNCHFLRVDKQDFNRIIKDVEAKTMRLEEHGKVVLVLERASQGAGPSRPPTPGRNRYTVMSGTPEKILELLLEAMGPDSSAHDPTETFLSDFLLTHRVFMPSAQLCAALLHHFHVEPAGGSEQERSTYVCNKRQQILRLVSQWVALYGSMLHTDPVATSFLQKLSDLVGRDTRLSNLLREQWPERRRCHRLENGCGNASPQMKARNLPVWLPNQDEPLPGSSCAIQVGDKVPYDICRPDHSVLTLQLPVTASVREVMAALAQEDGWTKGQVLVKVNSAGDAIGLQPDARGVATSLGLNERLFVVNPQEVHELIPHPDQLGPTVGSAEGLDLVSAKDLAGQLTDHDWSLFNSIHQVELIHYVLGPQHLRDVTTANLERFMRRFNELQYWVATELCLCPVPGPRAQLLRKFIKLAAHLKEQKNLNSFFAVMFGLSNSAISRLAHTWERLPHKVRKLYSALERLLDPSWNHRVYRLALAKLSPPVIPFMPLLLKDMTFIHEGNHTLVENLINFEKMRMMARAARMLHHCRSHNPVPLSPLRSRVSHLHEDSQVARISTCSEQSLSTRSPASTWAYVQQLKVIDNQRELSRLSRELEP
Chain of Ubiquitin carboxyl-terminal hydrolase 1 (Homo sapiens) (O94782 whole entry, looked up): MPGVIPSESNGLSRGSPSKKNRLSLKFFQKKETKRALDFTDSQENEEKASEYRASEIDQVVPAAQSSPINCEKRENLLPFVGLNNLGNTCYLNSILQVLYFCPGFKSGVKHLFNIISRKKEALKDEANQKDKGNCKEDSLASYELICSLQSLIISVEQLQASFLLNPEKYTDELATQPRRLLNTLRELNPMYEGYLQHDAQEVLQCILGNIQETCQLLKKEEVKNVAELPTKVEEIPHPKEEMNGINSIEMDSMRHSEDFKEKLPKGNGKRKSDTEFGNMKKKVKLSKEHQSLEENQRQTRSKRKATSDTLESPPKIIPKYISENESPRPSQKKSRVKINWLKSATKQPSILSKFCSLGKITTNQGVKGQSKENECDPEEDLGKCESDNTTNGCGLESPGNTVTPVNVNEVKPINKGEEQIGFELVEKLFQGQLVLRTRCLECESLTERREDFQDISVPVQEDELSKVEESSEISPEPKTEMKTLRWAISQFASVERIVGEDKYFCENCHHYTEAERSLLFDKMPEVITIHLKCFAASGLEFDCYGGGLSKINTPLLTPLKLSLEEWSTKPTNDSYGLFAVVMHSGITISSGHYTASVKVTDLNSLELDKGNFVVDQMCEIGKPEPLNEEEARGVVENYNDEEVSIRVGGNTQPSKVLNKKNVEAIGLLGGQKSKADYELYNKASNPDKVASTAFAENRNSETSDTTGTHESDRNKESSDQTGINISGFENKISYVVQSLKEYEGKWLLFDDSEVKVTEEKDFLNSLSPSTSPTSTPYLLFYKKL
Chain of 3',5'-cyclic-AMP phosphodiesterase 4B (Homo sapiens) (Q07343 whole entry, looked up): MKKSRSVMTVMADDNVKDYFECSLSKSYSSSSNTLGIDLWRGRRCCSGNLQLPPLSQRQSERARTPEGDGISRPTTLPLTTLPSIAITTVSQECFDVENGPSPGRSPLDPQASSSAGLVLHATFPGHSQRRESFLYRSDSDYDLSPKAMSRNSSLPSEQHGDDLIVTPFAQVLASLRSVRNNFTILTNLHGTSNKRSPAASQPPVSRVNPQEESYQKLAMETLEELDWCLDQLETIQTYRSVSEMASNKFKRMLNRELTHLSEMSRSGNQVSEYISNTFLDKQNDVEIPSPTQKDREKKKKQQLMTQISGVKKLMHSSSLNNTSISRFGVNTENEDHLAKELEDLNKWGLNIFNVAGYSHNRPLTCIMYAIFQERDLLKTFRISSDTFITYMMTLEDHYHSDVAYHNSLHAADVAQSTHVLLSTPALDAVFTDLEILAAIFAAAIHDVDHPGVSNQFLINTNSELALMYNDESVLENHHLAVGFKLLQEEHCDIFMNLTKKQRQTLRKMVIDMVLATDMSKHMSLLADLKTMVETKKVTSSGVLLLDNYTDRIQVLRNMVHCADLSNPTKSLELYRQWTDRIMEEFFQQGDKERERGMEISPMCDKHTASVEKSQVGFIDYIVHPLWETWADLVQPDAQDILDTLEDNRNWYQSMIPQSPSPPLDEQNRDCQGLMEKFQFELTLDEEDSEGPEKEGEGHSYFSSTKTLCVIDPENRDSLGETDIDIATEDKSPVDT

Regarding `COc1cccc(Cn2c(=O)c(-c3ccc(F)cc3)nc3cnc(N4CCOCC4)nc32)c1`, the Potency in [1] was > 11.4 µM (inactive); in assay [2], > 9.22 µM (inactive); in assay [3], > 46 µM (inactive). Besides, the Potency result in assay [4], in assay [5], in assay [6], in [7], in assay [9] and in [10] was “inactive” throughout. Besides, the Potency result in assay [11] and in assay [12] was “inactive” throughout. In [8], the outcome was inactive.

On to `COc1cccc(Nc2ncc3nc(-c4cn(C)c5ccccc45)c(=O)n(C[C@H]4CCCO4)c3n2)c1`, for which the Potency is > 11.4 µM (inactive) in assay [1], > 9.22 µM (inactive) in assay [2] and > 46 µM (inactive) in assay [3]. Moreover, the activity change, negative = inhibition is -25.8% (inactive) in assay [13] and -1.76% (inactive) in assay [14]. Also, the activity, negative = inhibition in assay [15] was 8.32% (inactive). The Potency entry in [4], in assay [5], in assay [6], in [9], in [10] and in assay [11] was “inactive” in each case. In assay [12], the Potency result was “inactive”. Also, the outcome in assay [8] was inactive.

Turning to `OC[C@H]1O[C@@H](n2cnc3c(NCc4ccco4)ncnc32)[C@H](O)[C@@H]1O`, in [16], the Potency entry was “inactive”. For the same compound, in assay [17], the activity change, negative = inhibition is -9.06% (inactive). The max response in assay [17] (setting [21]) is -12.6%; in assay [17] (setting [22]), -19.8%. Moreover, the result in [8] was inactive.

For `N[C@H](C(=O)O)c1ccc(O)c(C(=O)O)c1`, the Potency in assay [2] is > 46 µM (inactive). Also, the Potency entry in [4], in assay [5] and in assay [7] was “inactive” in each case. The activity change, negative = inhibition in assay [17] was 1.32% (inactive). The max response in [17] (setting [21]) is 18.1%; in assay [17] (setting [22]), 22.5%. For the same compound, in assay [8], the result was inactive.

Consider `O=C(c1cnccn1)N1CCC2(CC1)CN(c1ccccn1)C2`, for which the Potency result in [18], in [4], in assay [5] and in assay [16] was “inactive” throughout. The activity change, negative = inhibition in assay [14] was -1.72% (inactive); in [17], 2.3% (inactive). Moreover, the activity, negative = inhibition in assay [15] is 22.6% (inactive). The results for the Potency in [3] and in assay [19] were > 46 µM (inactive) and 3.98 µM (active), respectively. Besides, the max response in assay [17] (setting [21]) is -1.81%; in assay [17] (setting [22]), -0.0464%. In addition, in assay [8], the result was inactive.

Take `O=C(c1ccncc1)N1CCC2(CC1)CCN(c1ccc(-c3ccccc3)cc1)CC2`: the activity change, negative = inhibition was -18.3% (inactive) in assay [13], 14.4% (inactive) in [14] and 0.379% (inactive) in assay [17]. Further, the activity, negative = inhibition in assay [15] is -9.73% (inactive). The Potency in assay [3] is > 46 µM (inactive). Also, the Potency entry in [4] and in [5] was “inactive” throughout. Moreover, the results for the max response in assay [17] (setting [21]) and in assay [17] (setting [22]) were -2.77% and 2.35%, respectively. For the same compound, the outcome in assay [8] was inactive.

As to `O=C1C=C(O)c2ccccc2C1=O`, the Potency entry in assay [19] was “inactive”. Also, the outcome in [20] and in assay [8] was inactive. In assay [17], the activity change, negative = inhibition was -2.81% (inactive). In addition, the max response in assay [17] (setting [21]) was -0.646%; in assay [17] (setting [22]), -2.25%. Besides, the Potency in assay [7] is 50.1 µM (active).

With `O=C(c1ccncc1)N1CCC[C@@]2(CCN(Cc3ccncc3)C2)C1`, the activity change, negative = inhibition in [13] was 14.5% (inactive); in assay [14], 3.82% (inactive); in assay [17] it was 4.83% (inactive). The activity, negative = inhibition in assay [15] was -6.44% (inactive). Besides, the Potency in assay [3] is > 46 µM (inactive). In addition, the Potency result in assay [4] and in assay [5] was “inactive” each time. Moreover, the max response in assay [17] (setting [21]) was determined as 4.05%; in assay [17] (setting [22]), 12.8%. In addition, the result in assay [8] was inactive.

As to `Cn1cccc1C(=O)N1CCC2(CCCN(c3ccncc3)C2)CC1`, the activity change, negative = inhibition in assay [13] was 11.9% (inactive); in [17] it was 5.74% (inactive). Also, the activity, negative = inhibition in assay [15] was 0.921% (inactive). Further, the Potency in assay [3] was > 46 µM (inactive). In addition, the Potency entry in assay [4] and in assay [5] was “inactive” in each case. Further, the figures for the max response in assay [17] (setting [21]) and in [17] (setting [22]) were 8.08% and 18.3%, respectively. The result in [8] was inactive.

These data come from PubChem BioAssay (NCATS).
